The results in this text go back to paper PMC7862700, “An all-to-all approach to the identification of sequence-specific readers for epigenetic DNA modifications on cytosine”.

Assay in all cases: DAPPL (digital affinity profiling via proximity ligation, sequencing); 10 mM Tris-HCl pH 7.5, 50 mM NaCl, 1 mM DTT, 4% glycerol, room temperature, 30 min; GST-TFs on glutathione beads, 16-mer random dsDNA library, 0.1% formaldehyde crosslink after washing; high values mean tight binding
In one assay the target is T1, FEV (Homo sapiens, UniProt Q99581 1-238).
T1 sequence: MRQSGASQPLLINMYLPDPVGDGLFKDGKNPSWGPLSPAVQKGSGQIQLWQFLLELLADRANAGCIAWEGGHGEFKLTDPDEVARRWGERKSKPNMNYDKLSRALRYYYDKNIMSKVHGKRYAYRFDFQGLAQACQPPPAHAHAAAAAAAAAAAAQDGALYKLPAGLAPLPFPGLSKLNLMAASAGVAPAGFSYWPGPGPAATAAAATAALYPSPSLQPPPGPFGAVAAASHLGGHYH
The settings on record: protein: recombinant; tags: N-terminal GST; dsDNA, one strand shown. In outline: (§1)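 Binding signal is each hexamer's read frequency for a factor divided by its frequency in the tag-only sample. The factors were GST-fused human transcription factors from yeast, captured on glutathione beads, DNA-barcoded and pooled with that sample. Pools were incubated with 200 nmole of a random double-stranded 16-mer DNA library in Tris/NaCl/DTT/glycerol buffer at room temperature for 30 min, then washed, crosslinked with 0.1% formaldehyde, proximity-ligated with BsaI/T4 ligase (1 h, 37 °C), PCR-amplified and sequenced on an Illumina NextSeq500.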

A further assay addresses ETV5 (Homo sapiens, UniProt P41161 1-510). The settings on record: protein: recombinant; tags: N-terminal GST; dsDNA, one strand shown. In outline: as §1
For the next assay, the target named is HSF1 (Homo sapiens, UniProt Q00613 1-529). The settings on record: protein: recombinant; tags: N-terminal GST; chain copies: 3; dsDNA, one strand shown. The method in brief: as §1
Another assay concerns the target T2, SPIC (Homo sapiens, UniProt Q8N5J4 1-248).
T2 sequence: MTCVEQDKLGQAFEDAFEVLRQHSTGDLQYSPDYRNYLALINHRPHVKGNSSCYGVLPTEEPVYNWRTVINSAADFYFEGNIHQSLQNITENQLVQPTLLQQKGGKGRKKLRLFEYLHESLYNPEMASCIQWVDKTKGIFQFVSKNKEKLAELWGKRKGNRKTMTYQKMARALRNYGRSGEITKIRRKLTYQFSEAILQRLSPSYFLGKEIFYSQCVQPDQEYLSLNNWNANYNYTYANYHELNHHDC
The settings on record: protein: recombinant; tags: N-terminal GST; dsDNA, one strand shown. The method in brief:
as §1

The next assay concerns the target ELF4 (Homo sapiens, UniProt Q99607 1-663). The settings on record: protein: recombinant; tags: N-terminal GST; dsDNA, one strand shown. In outline: as §1
A further assay deals with T3, ELK4 (Homo sapiens, UniProt P28324-2 1-405).
T3 sequence: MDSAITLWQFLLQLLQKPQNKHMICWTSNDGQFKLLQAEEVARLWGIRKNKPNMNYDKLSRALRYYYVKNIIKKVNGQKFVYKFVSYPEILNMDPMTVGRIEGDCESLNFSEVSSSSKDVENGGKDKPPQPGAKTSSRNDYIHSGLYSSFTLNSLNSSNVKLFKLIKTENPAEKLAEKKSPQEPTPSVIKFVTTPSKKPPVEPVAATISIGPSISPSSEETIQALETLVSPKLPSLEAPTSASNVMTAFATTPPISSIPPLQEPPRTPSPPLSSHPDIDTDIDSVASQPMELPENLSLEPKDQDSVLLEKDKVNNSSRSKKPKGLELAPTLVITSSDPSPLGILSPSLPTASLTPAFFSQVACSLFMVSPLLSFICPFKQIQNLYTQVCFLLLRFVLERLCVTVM
The settings on record: protein: recombinant; tags: N-terminal GST; dsDNA, one strand shown. The method in brief: as §1

A further assay addresses T4, ETV2 (Homo sapiens, UniProt O00321 1-342).
T4 sequence: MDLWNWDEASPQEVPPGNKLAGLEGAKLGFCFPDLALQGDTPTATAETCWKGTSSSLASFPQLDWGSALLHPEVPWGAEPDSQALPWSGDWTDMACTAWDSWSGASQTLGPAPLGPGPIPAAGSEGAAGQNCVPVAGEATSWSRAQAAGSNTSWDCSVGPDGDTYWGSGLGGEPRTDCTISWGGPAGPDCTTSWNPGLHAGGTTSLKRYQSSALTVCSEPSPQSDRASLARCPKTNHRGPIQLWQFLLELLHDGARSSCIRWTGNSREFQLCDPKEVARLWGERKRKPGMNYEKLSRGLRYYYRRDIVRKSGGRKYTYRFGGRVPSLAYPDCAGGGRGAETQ
The settings on record: protein: recombinant; tags: N-terminal GST; dsDNA, one strand shown. The method in brief: as §1

In the next assay the target is T5, ELF3 (Homo sapiens, UniProt P78545 1-371).
T5 sequence: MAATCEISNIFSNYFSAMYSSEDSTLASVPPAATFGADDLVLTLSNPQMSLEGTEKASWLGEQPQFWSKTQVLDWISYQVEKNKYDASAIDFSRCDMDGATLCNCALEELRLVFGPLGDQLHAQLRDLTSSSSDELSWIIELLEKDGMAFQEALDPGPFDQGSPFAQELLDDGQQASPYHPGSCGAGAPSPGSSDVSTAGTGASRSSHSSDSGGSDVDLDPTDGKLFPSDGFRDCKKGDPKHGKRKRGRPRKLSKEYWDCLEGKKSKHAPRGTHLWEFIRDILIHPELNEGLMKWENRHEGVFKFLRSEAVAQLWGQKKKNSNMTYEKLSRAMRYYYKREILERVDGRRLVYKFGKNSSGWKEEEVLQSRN
The settings on record: protein: recombinant; tags: N-terminal GST; dsDNA, one strand shown. The method in brief: as §1

The next assay deals with CRX (Homo sapiens, UniProt O43186 1-299). The settings on record: protein: recombinant; tags: N-terminal GST; dsDNA, one strand shown. The method in brief:
as §1

The target in the next assay is ETV1 (Homo sapiens, UniProt P50549 1-477). The settings on record: protein: recombinant; tags: N-terminal GST; dsDNA, one strand shown. The method in brief:
as §1

A further assay addresses T6, ERF (Homo sapiens, UniProt P50548 1-548).
T6 sequence: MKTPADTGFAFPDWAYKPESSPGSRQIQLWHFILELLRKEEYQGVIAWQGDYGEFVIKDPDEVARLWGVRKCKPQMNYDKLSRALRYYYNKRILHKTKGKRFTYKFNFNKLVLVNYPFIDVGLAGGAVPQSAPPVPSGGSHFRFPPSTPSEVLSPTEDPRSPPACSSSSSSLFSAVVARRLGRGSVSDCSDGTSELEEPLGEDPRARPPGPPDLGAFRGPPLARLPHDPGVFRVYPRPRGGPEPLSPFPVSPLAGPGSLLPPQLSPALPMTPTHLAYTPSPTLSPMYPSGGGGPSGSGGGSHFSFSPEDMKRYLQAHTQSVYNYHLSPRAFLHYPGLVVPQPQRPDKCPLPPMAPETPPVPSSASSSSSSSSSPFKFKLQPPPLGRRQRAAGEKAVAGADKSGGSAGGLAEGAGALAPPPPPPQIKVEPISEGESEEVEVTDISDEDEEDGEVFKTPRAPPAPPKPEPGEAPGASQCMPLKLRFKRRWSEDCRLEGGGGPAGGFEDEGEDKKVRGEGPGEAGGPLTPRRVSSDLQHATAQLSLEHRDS
The settings on record: protein: recombinant; tags: N-terminal GST; dsDNA, one strand shown. The method in brief:
as §1

The next assay concerns the target T7, ETV3L (Homo sapiens, UniProt Q6ZN32 1-361).
T7 sequence: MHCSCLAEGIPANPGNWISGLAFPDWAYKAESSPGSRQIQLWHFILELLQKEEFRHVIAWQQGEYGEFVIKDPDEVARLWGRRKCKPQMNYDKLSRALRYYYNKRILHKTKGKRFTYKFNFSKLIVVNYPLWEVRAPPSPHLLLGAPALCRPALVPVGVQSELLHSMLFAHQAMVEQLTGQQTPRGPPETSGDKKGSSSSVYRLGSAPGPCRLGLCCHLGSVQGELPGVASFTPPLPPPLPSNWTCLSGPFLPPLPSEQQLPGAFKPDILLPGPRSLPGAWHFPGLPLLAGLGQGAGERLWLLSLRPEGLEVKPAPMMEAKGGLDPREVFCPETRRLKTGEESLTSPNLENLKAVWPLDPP
The settings on record: protein: recombinant; tags: N-terminal GST; dsDNA, one strand shown. In outline:
as §1

Another assay concerns the target T8, ETS2 (Homo sapiens, UniProt P15036 1-469).
T8 sequence: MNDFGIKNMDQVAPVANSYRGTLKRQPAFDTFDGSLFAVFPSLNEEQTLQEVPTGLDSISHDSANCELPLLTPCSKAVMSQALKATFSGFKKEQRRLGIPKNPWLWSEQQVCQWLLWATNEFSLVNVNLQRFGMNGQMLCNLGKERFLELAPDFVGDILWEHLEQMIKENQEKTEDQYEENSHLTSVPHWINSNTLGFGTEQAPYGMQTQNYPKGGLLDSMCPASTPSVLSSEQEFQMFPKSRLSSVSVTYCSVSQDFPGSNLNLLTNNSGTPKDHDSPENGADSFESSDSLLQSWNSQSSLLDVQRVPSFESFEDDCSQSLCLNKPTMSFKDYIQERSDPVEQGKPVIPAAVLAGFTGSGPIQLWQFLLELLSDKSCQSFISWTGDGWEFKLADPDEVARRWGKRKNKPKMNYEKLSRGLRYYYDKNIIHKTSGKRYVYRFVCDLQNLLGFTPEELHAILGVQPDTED
The settings on record: protein: recombinant; tags: N-terminal GST; dsDNA, one strand shown. In outline:
as §1

A further assay concerns the target T9, SPDEF (Homo sapiens, UniProt O95238 1-335).
T9 sequence: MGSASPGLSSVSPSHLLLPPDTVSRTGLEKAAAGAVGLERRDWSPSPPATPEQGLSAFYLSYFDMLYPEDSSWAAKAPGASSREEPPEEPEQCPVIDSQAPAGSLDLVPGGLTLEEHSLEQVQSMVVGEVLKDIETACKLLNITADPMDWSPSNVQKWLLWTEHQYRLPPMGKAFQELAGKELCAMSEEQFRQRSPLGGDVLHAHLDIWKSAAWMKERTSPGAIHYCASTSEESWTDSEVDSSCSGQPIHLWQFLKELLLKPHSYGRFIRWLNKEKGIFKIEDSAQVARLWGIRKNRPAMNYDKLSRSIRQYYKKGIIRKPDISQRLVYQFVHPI
The settings on record: protein: recombinant; tags: N-terminal GST; dsDNA, one strand shown. In outline: as §1

For the next assay, the target named is T10, ETV7 (Homo sapiens, UniProt Q9Y603 1-341).
T10 sequence: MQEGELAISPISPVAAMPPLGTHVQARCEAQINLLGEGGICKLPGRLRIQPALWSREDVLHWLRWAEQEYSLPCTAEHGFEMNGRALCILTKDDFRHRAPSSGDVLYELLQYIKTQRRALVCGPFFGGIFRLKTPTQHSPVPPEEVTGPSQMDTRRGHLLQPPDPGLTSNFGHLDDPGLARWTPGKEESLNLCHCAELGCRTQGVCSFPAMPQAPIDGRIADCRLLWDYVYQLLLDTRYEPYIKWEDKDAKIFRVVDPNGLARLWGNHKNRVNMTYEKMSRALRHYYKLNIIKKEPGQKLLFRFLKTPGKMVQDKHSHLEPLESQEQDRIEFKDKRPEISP
The settings on record: protein: recombinant; tags: N-terminal GST; dsDNA, one strand shown. In outline:
as §1

Another assay deals with T11, ELF5 (Homo sapiens, UniProt Q9UKW6-2 1-255).
T11 sequence: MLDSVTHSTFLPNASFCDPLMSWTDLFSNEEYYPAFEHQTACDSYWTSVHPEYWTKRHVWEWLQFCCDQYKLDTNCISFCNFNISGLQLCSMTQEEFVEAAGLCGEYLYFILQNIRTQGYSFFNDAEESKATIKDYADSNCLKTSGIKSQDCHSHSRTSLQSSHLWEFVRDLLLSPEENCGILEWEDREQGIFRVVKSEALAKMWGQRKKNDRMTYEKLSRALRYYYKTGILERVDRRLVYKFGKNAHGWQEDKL
The settings on record: protein: recombinant; tags: N-terminal GST; dsDNA, one strand shown. In outline:
as §1

A further assay addresses T12, ETV3 (Homo sapiens, UniProt P41162-2 1-143).
T12 sequence: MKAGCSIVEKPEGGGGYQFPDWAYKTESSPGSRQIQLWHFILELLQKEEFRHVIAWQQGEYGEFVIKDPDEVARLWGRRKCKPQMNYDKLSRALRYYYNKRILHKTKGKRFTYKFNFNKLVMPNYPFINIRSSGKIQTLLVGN
The settings on record: protein: recombinant; tags: N-terminal GST; dsDNA, one strand shown. The method in brief:
as §1

Another assay addresses ETV6 (Homo sapiens, UniProt P41212 1-452). The settings on record: protein: recombinant; tags: N-terminal GST; dsDNA, one strand shown. The method in brief:
as §1

Chain of ETV5 (P41161 whole entry): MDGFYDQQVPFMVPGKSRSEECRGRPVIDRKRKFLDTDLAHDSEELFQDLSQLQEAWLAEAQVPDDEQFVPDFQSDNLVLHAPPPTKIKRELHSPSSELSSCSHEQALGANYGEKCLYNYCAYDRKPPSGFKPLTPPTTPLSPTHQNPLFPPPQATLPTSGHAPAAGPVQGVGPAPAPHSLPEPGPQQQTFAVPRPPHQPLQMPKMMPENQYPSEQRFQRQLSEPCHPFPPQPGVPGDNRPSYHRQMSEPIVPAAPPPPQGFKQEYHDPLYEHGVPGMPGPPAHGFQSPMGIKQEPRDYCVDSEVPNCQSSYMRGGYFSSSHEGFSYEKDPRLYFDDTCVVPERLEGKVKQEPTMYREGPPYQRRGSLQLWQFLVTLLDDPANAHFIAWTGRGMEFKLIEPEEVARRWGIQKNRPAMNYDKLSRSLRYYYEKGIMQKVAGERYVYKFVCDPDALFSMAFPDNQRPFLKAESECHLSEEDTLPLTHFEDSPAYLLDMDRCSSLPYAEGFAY
Chain of CRX (O43186 whole entry): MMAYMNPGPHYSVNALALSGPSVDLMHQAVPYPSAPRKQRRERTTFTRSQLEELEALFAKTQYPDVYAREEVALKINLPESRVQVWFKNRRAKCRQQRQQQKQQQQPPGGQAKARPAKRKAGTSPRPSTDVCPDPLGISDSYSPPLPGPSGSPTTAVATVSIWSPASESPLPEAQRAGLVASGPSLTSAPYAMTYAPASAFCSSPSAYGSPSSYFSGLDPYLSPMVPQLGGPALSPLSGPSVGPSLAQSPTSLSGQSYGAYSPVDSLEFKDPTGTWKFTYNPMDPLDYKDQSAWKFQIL
Chain of ELF4 (Q99607 whole entry): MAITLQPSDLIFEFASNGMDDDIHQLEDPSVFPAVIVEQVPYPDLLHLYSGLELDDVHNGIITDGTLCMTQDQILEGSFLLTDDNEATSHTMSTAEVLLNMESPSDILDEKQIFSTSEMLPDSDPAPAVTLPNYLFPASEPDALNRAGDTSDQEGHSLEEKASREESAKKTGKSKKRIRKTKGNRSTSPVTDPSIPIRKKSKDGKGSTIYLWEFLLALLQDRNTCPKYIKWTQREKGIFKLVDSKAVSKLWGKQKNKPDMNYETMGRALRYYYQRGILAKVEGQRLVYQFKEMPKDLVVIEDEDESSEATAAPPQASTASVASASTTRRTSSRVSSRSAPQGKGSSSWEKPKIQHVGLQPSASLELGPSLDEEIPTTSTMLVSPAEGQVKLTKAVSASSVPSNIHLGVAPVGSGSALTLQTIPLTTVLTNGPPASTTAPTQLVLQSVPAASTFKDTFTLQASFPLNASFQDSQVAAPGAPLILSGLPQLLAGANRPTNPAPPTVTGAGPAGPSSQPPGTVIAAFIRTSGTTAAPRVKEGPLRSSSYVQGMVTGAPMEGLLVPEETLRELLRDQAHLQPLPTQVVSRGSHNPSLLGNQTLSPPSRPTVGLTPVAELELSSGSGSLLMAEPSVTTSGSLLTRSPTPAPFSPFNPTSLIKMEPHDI
Chain of HSF1 (Q00613 whole entry): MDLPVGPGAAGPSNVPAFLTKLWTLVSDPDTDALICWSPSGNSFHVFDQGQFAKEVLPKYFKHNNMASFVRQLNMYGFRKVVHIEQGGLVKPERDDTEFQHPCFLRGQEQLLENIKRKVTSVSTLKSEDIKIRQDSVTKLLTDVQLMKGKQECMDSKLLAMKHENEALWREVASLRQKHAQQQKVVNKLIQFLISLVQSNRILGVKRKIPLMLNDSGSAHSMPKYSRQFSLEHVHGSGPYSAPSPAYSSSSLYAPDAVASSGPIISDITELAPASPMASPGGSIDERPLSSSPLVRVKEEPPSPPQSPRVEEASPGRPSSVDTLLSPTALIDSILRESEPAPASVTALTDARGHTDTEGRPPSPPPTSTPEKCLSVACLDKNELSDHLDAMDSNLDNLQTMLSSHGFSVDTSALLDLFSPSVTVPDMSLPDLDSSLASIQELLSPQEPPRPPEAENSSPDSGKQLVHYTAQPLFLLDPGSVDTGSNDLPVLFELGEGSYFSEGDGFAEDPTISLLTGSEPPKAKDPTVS
Chain of ETV6 (P41212 whole entry): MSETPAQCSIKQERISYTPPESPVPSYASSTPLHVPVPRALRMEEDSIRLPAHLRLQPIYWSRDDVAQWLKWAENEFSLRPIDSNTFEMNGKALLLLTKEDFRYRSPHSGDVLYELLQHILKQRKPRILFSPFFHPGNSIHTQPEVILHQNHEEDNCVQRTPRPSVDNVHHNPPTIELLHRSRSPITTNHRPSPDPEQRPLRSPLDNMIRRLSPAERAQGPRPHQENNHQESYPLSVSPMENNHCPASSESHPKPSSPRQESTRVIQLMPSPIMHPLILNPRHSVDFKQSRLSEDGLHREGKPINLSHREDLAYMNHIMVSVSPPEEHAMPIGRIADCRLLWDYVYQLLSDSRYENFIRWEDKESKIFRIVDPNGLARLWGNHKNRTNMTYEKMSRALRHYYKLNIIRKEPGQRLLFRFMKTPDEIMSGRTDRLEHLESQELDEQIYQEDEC
Chain of ETV1 (P50549 whole entry): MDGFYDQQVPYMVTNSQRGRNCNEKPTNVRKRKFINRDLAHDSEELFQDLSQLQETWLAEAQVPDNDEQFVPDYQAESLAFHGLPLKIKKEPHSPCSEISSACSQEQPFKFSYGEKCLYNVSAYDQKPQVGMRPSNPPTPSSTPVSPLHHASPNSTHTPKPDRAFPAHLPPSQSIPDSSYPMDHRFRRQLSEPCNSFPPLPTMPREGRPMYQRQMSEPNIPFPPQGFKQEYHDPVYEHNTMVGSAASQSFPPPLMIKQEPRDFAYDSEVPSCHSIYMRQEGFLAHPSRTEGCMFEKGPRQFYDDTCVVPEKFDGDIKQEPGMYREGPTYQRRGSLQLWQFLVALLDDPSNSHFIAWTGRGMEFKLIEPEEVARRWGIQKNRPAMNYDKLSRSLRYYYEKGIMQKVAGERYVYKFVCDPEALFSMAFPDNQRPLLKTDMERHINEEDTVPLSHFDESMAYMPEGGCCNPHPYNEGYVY

For CGTTCT, the binding signal with FEV was 1.45 fold enrichment (6-mer frequency, TF over GST control); with ETV5 it was 1.45 fold enrichment (6-mer frequency, TF over GST control); in the assay with HSF1 it was 2.27 fold enrichment (6-mer frequency, TF over GST control); in the assay with SPIC, 1.45 fold enrichment (6-mer frequency, TF over GST control); with ELF4 it was 1.47 fold enrichment (6-mer frequency, TF over GST control); with ELK4 it was 1.43 fold enrichment (6-mer frequency, TF over GST control). Further, the binding signal in the assay with ETV2 was 1.39 fold enrichment (6-mer frequency, TF over GST control); with ELF3 it was 1.4 fold enrichment (6-mer frequency, TF over GST control); with CRX it was 1.49 fold enrichment (6-mer frequency, TF over GST control); in the assay with ETV1 it was 1.37 fold enrichment (6-mer frequency, TF over GST control); with ERF it was 1.46 fold enrichment (6-mer frequency, TF over GST control); with ETV3L, 1.51 fold enrichment (6-mer frequency, TF over GST control). Moreover, the binding signal with ETS2 was 1.37 fold enrichment (6-mer frequency, TF over GST control); with SPDEF, 1.44 fold enrichment (6-mer frequency, TF over GST control); in the assay with ETV7, 1.56 fold enrichment (6-mer frequency, TF over GST control); in the assay with ELF5, 1.44 fold enrichment (6-mer frequency, TF over GST control); with ETV3 it was 1.37 fold enrichment (6-mer frequency, TF over GST control); with ETV6, 1.47 fold enrichment (6-mer frequency, TF over GST control).
